From PubChem BioAssay (Tox21)
Several values for one entry are separate records, joined by “and”; a condition that tells them apart may be missing. Identical values can stand only once. Records with an inconclusive call do not appear. A call without a number means that no potency is given here. Activity calls are given as the source filed them. Unless noted, calls come from the whole dose curve; as a rule, active = well fitted cell-killing curve with a large enough effect in the repeat runs (not every such curve was filed as active); inconclusive = weak or mixed curves, or effect the other way; inactive = no such curve, though single readings can be large or run the other way.

System: not listed separately
Assay: qHTS assay to identify small molecule agonists of the farnesoid-X-receptor (FXR) signaling pathway - cell viability counter screen (AID 743218; active = well fitted cell-killing curve with a large enough effect in the repeat runs; note: nearly all actives have a fitted effect of over 45% in size; note: potency is the fitted concentration of half-maximal effect)
Conditions: FXR-bla HEK293T viability, CellTiter-Glo luminescence, 16 h; series mostly up to 62.6 µM
Method in brief: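 Parallel cytotoxicity test: compound-treated (16 h, 37 C) HEK 293T FXR-bla reporter cells were lysed with CellTiter-Glo and luminescence recorded.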

Which Potency does the source give for O=C1C=CC(=O)N1c1ccccc1 here?
The Potency was 49 µM (active).

Which Potency does the source give for CNC(=O)c1cc(Oc2ccc(NC(=O)Nc3ccc(Cl)c(C(F)(F)F)c3)cc2)ccn1 here?
The Potency was 21.1 µM (active).

For CCCCCCCC/C=C\CCCCCCCC(=O)NCc1ccc(O)c(OC)c1, which Potency is on record?
Its Potency is 29.8 µM (active).

For Cc1c(-c2ccc(O)cc2)n(Cc2ccc(OCCN3CCCCCC3)cc2)c2ccc(O)cc12, which Potency is on record?
The Potency was 29.8 µM (active).

With C1CC(COCC2CO2)CCC1COCC1CO1 (stereo not drawn) as the compound, how does the Potency read?
Its Potency is “inactive”.

For CCCCCCCCCCCCOC(=O)c1cc(O)c(O)c(O)c1, which Potency is on record?
The Potency was 43.5 µM (active).

Which Potency does the source give for [O]=[Zr] here?
The Potency was “inactive”.

For CCCCCCCCCC(=O)N(C)C, which Potency is on record?
Its Potency is “inactive”.

Which Potency does the source give for CCCCCCCOC(=O)c1ccc(O)cc1 here?
Its Potency is “inactive”.

With O=C(O)Cc1ccc(OCCNC[C@H](O)c2ccccc2)cc1 as the compound, how does the Potency read?
Its Potency is “inactive”.

For O=C(c1ccccc1)c1cc(Cl)ccc1O, which Potency is on record?
Its Potency is “inactive”.

For CCCCCCCCCCOCC(O)CN (stereo not drawn), which Potency is on record?
Its Potency is 33.5 µM (active).

Which Potency does the source give for CCN=c1cc2oc3cc(NCC)c(C)cc3c(-c3ccccc3C(=O)OCC)c-2cc1C here?
Its Potency is 48.8 µM (active) and 38.9 µM (active).

For CCOC(=O)[C@@](C)(N)Cc1ccc(O)c(O)c1, which Potency is on record?
The Potency was “inactive”.

Biological target: Bile acid receptor (Homo sapiens) (UniProt Q96RI1)
Assay: qHTS assay to identify small molecule agonists of the farnesoid-X-receptor (FXR) signaling pathway (AID 743220; active = well fitted activation curve with a large enough effect in the signal ratio in the repeat runs, not every such curve was filed as active; the % refers to the signal ratio)
Conditions: HEK293T FXR-UAS-bla, beta-lactamase FRET ratio, 16 h; series mostly up to 62.6 µM
Method in brief: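 Beta-lactamase reporter under UAS control in GeneBLAzer FXR HEK 293T cells (5000/well) measured with LiveBLAzer FRET substrate after 2 h at room temperature. Compound exposure lasted 16 h at 37C.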

Chain of Bile acid receptor (Homo sapiens) (Q96RI1 whole entry, looked up): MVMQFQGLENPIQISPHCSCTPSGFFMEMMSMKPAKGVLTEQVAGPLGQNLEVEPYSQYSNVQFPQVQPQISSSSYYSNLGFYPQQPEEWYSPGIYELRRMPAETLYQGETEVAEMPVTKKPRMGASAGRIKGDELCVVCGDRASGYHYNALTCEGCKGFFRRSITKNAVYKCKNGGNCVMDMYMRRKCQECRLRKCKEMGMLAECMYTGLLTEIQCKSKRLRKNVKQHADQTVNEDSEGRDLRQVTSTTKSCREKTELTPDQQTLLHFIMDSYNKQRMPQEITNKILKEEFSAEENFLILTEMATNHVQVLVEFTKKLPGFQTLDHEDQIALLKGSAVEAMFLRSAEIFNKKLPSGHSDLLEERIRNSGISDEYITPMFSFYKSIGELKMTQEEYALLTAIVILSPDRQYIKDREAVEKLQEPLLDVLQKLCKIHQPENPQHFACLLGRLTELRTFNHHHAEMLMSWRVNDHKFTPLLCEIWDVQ

Which Potency does the source give for Cc1ccc2ccc3cccc4ccc1c2c34 here?
The Potency was “inactive”.

For CCOC(=O)COc1ccc(C)cc1, which Potency is on record?
Its Potency is “inactive”.

Which Potency does the source give for CNC(=O)c1cc(Oc2ccc(NC(=O)Nc3ccc(Cl)c(C(F)(F)F)c3)cc2)ccn1 here?
Its Potency is “inactive”.

Which Potency does the source give for CCCCCCCC/C=C\CCCCCCCC(=O)NCc1ccc(O)c(OC)c1 here?
Its Potency is “inactive”.

With Cc1cc(Nc2ccc(O)cc2)ccc1N as the compound, how does the Potency read?
The Potency was “inactive”.

With CC(C)N=C(N)/N=C(\N)Nc1ccc(Cl)cc1 as the compound, how does the Potency read?
Its Potency is “inactive”.

With [O]=[Zr] as the compound, how does the Potency read?
Its Potency is “inactive”.

With CCCCCCCCCC(=O)N(C)C as the compound, how does the Potency read?
The Potency was “inactive”.

Which Potency does the source give for CCCCCCCOC(=O)c1ccc(O)cc1 here?
Its Potency is “inactive”.

Which Potency does the source give for O=C(O)Cc1ccc(OCCNC[C@H](O)c2ccccc2)cc1 here?
Its Potency is “inactive”.

For O=C(c1ccccc1)c1cc(Cl)ccc1O, which Potency is on record?
The Potency was “inactive”.

For O=C1c2c(O)ccc(O)c2C(=O)c2c(NCCNCCO)ccc(NCCNCCO)c21, which Potency is on record?
The Potency was “inactive”.

Which Potency does the source give for CCN=c1cc2oc3cc(NCC)c(C)cc3c(-c3ccccc3C(=O)OCC)c-2cc1C here?
Its Potency is “inactive”.

With CCOC(=O)[C@@](C)(N)Cc1ccc(O)c(O)c1 as the compound, how does the Potency read?
Its Potency is “inactive”.

For CN(Cc1cc(Br)cc(Br)c1N)C1CCCCC1, which Potency is on record?
The Potency was “inactive”.

System: not listed separately
Assay: qHTS assay to identify small molecule antagonists of the farnesoid-X-receptor (FXR) signaling pathway - cell viability counter screen (AID 743221); note: nearly all actives have a fitted effect of over 50% in size; note: potency is the fitted concentration of half-maximal effect
Conditions: FXR-bla HEK293T viability, CellTiter-Glo luminescence, 16 h; series mostly up to 62.6 µM
Method in brief: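 Here viability was scored by luminescence after CellTiter-Glo addition to wells already read for beta-lactamase. Prior treatment: compound plus CDCA (50 uM final), 16 h, 37 C, HEK 293T FXR-bla cells.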

With CCOC(=O)COc1ccc(C)cc1 as the compound, how does the Potency read?
The Potency was “inactive”.

With CCCCCCCCCCCCCCCC as the compound, how does the Potency read?
Its Potency is “inactive”.

For CNC(=O)c1cc(Oc2ccc(NC(=O)Nc3ccc(Cl)c(C(F)(F)F)c3)cc2)ccn1, which Potency is on record?
Its Potency is 29.8 µM (active).

For Cc1cc2c(C(C)C)c(O)c(O)c(C=O)c2c(O)c1-c1c(C)cc2c(C(C)C)c(O)c(O)c(C=O)c2c1O, which Potency is on record?
Its Potency is 16.8 µM (active).

Which Potency does the source give for CCCN(CCc1cccs1)[C@H]1CCc2c(O)cccc2C1 here?
The Potency was “inactive”.

Which Potency does the source give for C1CC(COCC2CO2)CCC1COCC1CO1 (stereo not drawn) here?
The Potency was “inactive”.

With CCCCCCCCCCCCOC(=O)c1cc(O)c(O)c(O)c1 as the compound, how does the Potency read?
Its Potency is 38.7 µM (active) and 19.5 µM (active).

With CCCCCCCCCC(=O)N(C)C as the compound, how does the Potency read?
The Potency was “inactive”.

For Cc1occc1SSc1ccoc1C, which Potency is on record?
Its Potency is “inactive”.

Which Potency does the source give for c1cc2c3c(c1)ccc1cccc(c13)C2 here?
Its Potency is “inactive”.

Which Potency does the source give for C=C(C)C(=O)OCCC[Si](Cl)(Cl)Cl here?
The Potency was “inactive”.

With ClC/C=C\CCl as the compound, how does the Potency read?
The Potency was “inactive”.

For CCCCCCCOC(=O)c1ccc(O)cc1, which Potency is on record?
Its Potency is “inactive”.

With O=C(O)Cc1ccc(OCCNC[C@H](O)c2ccccc2)cc1 as the compound, how does the Potency read?
The Potency was “inactive”.

With CCC(C)(C)c1cc(O)c(C(C)(C)CC)cc1O as the compound, how does the Potency read?
Its Potency is “inactive”.

For O=C(c1ccccc1)c1cc(Cl)ccc1O, which Potency is on record?
The Potency was “inactive”.

With CCN=c1cc2oc3cc(NCC)c(C)cc3c(-c3ccccc3C(=O)OCC)c-2cc1C as the compound, how does the Potency read?
The Potency was 54.7 µM (active) and 54.9 µM (active).

For Nc1ncnc2c1ncn2[C@@H]1O[C@H](COP(=O)(O)O)[C@@H](O)[C@H]1O, which Potency is on record?
Its Potency is 13.3 µM (active).

Which Potency does the source give for CCOC(=O)[C@@](C)(N)Cc1ccc(O)c(O)c1 here?
Its Potency is “inactive”.
